# TDP43 rescue = inhibitors of TDP-43 toxicity in yeast; actives 1.8% (n = 410,000); TDP-43 expressing yeast growth rescue, BacTiter-Glo, 24 h; Potency, µM (series often up to 46.1 µM), most hits filed as activators; note: nearly all actives have a fitted effect of over 50% in size
#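 Galactose-induced TDP-43 yeast, OD600=0.02, compound pinned; 24 hr, 30 deg C; BacTiter-Glo luminescence for growth. Inhibitors of TDP-43 toxicity read as activators.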
# FUS suppressor = FUS proteinopathy suppression in yeast; actives 0.24% (n = 390,000); Potency, µM (highest dose often 76.6 µM), most hits filed as activators; S. cerevisiae FUS-expressing, growth rescue, OD600, 24 h; note: nearly all actives have a fitted effect of over 55% in size
#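 S. cerevisiae expressing FUS from galactose induction served as the toxicity model. Growth after 24hr at 30C, read as absorbance at 600 nm, indicates suppression of toxicity; compounds dosed at several concentrations.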
# aSyn yeast inh = alpha-synuclein toxicity inhibition in yeast. actives 0.14% (n = 370,000). Yeast expressing alpha-synuclein, growth rescue, BacTiter-Glo, 24 h. Potency, µM (doses to about 46.1 µM), usual class: activators. AID 652106; note: nearly all actives have a fitted effect of over 65% in size
#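 Galactose-induced alpha-syn yeast (OD600=0.02, raffinose-pregrown) + pinned cpd, 24 hr, 30 deg C; growth by BacTiter-Glo luminescence. Growth restoration scores as activation.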
# Abeta rescue = restores growth of yeast expressing A-beta42 peptide; yeast expressing A-beta42, growth rescue, OD600, 48 h; response scale: 0% DMSO, 100% iron-clioquinol control; Potency, µM (highest dose often 46.1 µM), most hits filed as activators; actives 0.063% (n = 410,000); note: nearly all actives have a fitted effect of over 55% in size
#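 Yeast A-beta toxicity model in growth medium with pinned compounds, 48 h at 30 C; growth read as absorbance at 600 nm. Normalized to FeCl3/clioquinol equimolar mix (positive) and DMSO (negative).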
# Hits are given with their value; n = inactive; u = inconclusive; x = not tested or not shown. Compounds with a hit are over-represented: about 2.1% of the library has one in this group of screens. Calls come from the whole dose curve; as a rule, active = well fitted curve in the direction sought with a large enough effect; inconclusive = small, poorly fitted or top-dose-only effect, or another doubt; inactive = no such curve, though single readings can be large; an effect the other way counts as inactive or inconclusive.
SMILES,TDP43 rescue,FUS suppressor,aSyn yeast inh,Abeta rescue
COc1cc(OC)nc(-n2ncc(Br)c(Br)c2=O)n1,11µM,n,n,n
O=C(COC(=O)CCCN1C(=O)c2ccccc2C1=O)Nc1cc(Cl)cc(Cl)c1,n,n,n,n
S=c1[nH]nc(-c2cc(-c3ccccn3)nc3ccccc23)o1,3.16µM,n,n,n
O=C(Nc1nc2c(ccc3ccccc32)s1)c1ccco1,5.6µM,u,n,n
CCCCC(=O)NC(c1cccs1)c1cc(Cl)c2cccnc2c1O (configuration not stated),n,n,22.4µM,u
O=c1c(=O)n(-c2ccccc2)ccn1Cc1cccc(C(F)(F)F)c1,n,n,x,n
Cc1ccc(C2=NN(C(=O)CCl)C(c3cccs3)C2)o1 (configuration not stated),20µM,n,n,n
CNC(=O)c1cnc2sc(N3CCC(C)CC3)nn2c1=O,n,n,x,n
Cc1cnc(CNc2nc3cc(-c4ccccc4C)sc3c(=O)n2C)cn1,35µM,n,n,n
CC(C)(CC(=O)O)Cc1nc(-c2ccc(Cl)cc2)no1,32µM,n,n,n
CCn1c(/C=C/c2ccc(O)c(O)c2)nc2ccccc2c1=O,n,n,n,n
Cc1c(Cl)cccc1NC(=S)N=Nc1c(O)n(CN2CCOCC2)c2ccccc12,n,n,n,22.4µM
CCOC(=O)c1nnn(-c2nonc2N)c1CSc1ccccc1,u,n,n,n
Cc1cc(C)c(NS(=O)(=O)c2ccc3c(c2)CC(C)N3C(=O)C2CCC2)c(C)c1 (configuration not stated),11.2µM,u,x,n
CN(C)c1cccc(NC(=O)C2Cc3c(-c4ccccc4Oc4ccccc4)ccnc3O2)c1 (configuration not stated),n,25µM,n,n
Cc1cccc(N2CCN(C(=O)CCNS(=O)(=O)c3ccc4c(c3)CCN4C(=O)C3CC3)CC2C)c1 (configuration not stated),n,n,n,n
CC1CCN(c2nc(-c3ccco3)c3c(c2C#N)CC(C)(C)OC3)CC1,11µM,n,n,n
CCCC[C@H](C(=O)N(C)c1cccc(OC)c1)[C@@H](O)c1ccc2ccccc2c1,x,n,x,x
COc1cc(/C=N/Nc2nc(Nc3ccccc3)nc(N3CCOCC3)n2)ccc1OC(=O)c1ccco1,20µM,u,n,n
CCNC(=O)n1nccc1C(C)Oc1ccccc1 (configuration not stated),11µM,n,n,n
Clc1ccc(OCc2nc(-c3ccccn3)n[nH]2)cc1,u,n,u,u
CC1(C(=O)NS(=O)(=O)Cc2ccccc2)CCN1C(=O)c1ccc(C2CCCCC2)cc1 (configuration not stated),20µM,n,n,n
COc1ccc(NC(=O)c2ccco2)cc1NC(=O)c1ccc(OC(C)C)cc1,14.1µM,u,x,n
O=[N+]([O-])c1cc([N+](=O)[O-])c2c(=Nc3ccccc3)n(-c3ccccc3)n(O)c2c1,12.6µM,n,n,n
CCOc1ccc(NC2SC(=O)N(Cc3ccccc3)C2=O)cc1 (configuration not stated),13µM,n,x,u
SMILES,TDP43 rescue,FUS suppressor,aSyn yeast inh,Abeta rescue
Clc1cccc(Cc2c(-c3ccccc3)nc3ccc(Cl)cn23)c1,31.6µM,n,n,n
COc1ccccc1NC(=O)CSC1=Nc2ccccc2C2=NC(CC(=O)NCc3ccc4c(c3)OCO4)C(=O)N12 (configuration not stated),n,u,x,n
CCOC(=O)c1cc(S(=O)(=O)NCc2ccc(OC)cc2)[nH]n1,n,n,x,n
Cc1ccc(OCC(=O)Nc2nc(-c3ccccn3)cs2)c(C)c1,u,n,22µM,n
Brc1ccc(CSc2nnc(-c3ccccn3)n2Cc2ccco2)cc1,n,n,n,n
Oc1ccc(C2C[C@H]3CC[C@@H]2C3)cc1O (some centres not stated),14.1µM,n,n,u
C=CCNc1nc(-c2ccc([N+](=O)[O-])cc2)cs1,u,n,n,n
Cc1ccc(-c2nc3ccc(Cl)cn3c2Cc2ccccc2C(F)(F)F)cc1,22µM,u,n,n
Cc1ccc(S(=O)(=O)N2CCN(C(=O)c3ccc4c(c3)OCO4)CC2)cc1,n,n,n,n
Cc1nc(NCc2ccccn2)c2c3c(sc2n1)CCCC3,n,n,n,n
CCOc1ccc2c(c1)-c1c(ssc1=S)C(C)(C)N2,22µM,n,n,n
Fc1ccc(CSc2nnc(-c3cccnc3)o2)cc1,u,n,n,n
COC(=O)c1ccc(OCC(=O)c2ccccc2OC)cc1,11µM,n,n,n
Cc1csc(NC(=O)c2ccc(COc3cccc(Cl)c3)o2)n1,x,n,x,x
O=C(/C=C/c1ccc2c(c1)OCCO2)c1ccccc1,16µM,n,n,n
CCC(=O)Nc1ccc(CC)cc1-c1nc2ccccc2n(CC(=O)Nc2cccc(OC)c2)c1=O,n,n,x,n
Cc1nc2ccc(NC(=O)COc3cccc(F)c3)cc2s1,20µM,n,n,n
O=c1c2ccc([N+](=O)[O-])cc2ncn1CCOc1cccc(Br)c1,n,n,n,n
O=C(CN(CCc1ccccc1)S(=O)(=O)c1cccs1)N1CCOCC1,x,n,x,x
CC(C)(C)C1CCc2c(sc(NC(=O)c3noc4c3CCCC4)c2C#N)C1 (configuration not stated),n,n,x,n
COc1ccc(NC(=O)O/N=C2/CCCc3ccc(OC)cc32)cc1,14µM,n,n,n
O=C(C1CCN(S(=O)(=O)Cc2ccccc2)CC1)N1CCN(c2ccc(F)cc2)CC1,22.4µM,n,x,n
Cc1cnc(C=NNC(N)=S)c2cccc(N)c12,n,x,n,n
CCCNc1nc(Nc2ccc([N+](=O)[O-])cc2)nc(N2CCOCC2)n1,x,x,n,x
Cc1ccc(C)n1-c1ccc(C(=O)N2CCOCC2)cc1,n,35.5µM,n,n
SMILES,TDP43 rescue,FUS suppressor,aSyn yeast inh,Abeta rescue
O=C1/C(=C/c2cccc(Br)c2)SC(=S)N1CCC(=O)N(CCO)c1ccccc1,n,n,n,n
N#Cc1ccc(OS(=O)(=O)c2ccc(-c3ccon3)s2)cc1,13µM,n,n,n
C=Cc1ccc(CC2(C)C(=O)Nc3ccc(Cl)cc32)cc1 (configuration not stated),n,n,u,u
COc1ccc(C2=Nc3ccccc3N(C(=O)c3ccc4c(c3)OCO4)C2C(=O)NCc2ccccc2)cc1 (configuration not stated),u,u,n,n
COC(=O)c1cnn2c3c(c(C)nc12)CCCC3,n,n,n,n
CCn1cc(C(=O)NCc2ccco2)c(=O)c2cc(S(=O)(=O)N3CCc4ccccc4C3)ccc21,n,6.31µM,n,n
COc1ccc(OC)c(-c2nnc3n2N=C(c2ccc(OC)c(OCC4CC4)c2)CS3)c1,x,28.2µM,x,n
CCc1nc(SCc2cc(Cl)ccc2OC)n[nH]1,u,n,16µM,n
CC1(Cc2cccc(C(N)=O)c2)C(=O)Nc2c(Cl)cccc21 (configuration not stated),n,n,n,n
O=C1CC(=C2c3ccccc3-c3ccccc32)C(=O)N1CCN1CCN(c2ccccc2)CC1,n,40µM,n,n
